Experimental data from PubChem BioAssay AID1851 (National Center for Advancing Translational Sciences (NCATS), 2009).
The whole screen tested about 16,000 compounds, of which about 2,600 (16%) were called active. Not shown: some 20% with an inconclusive outcome. Calls follow the shape of the dose curve; as a rule, active = well fitted curve in the direction sought with a large enough effect; inconclusive = small, poorly fitted or top-dose-only effect, or effect the other way; inactive = no such curve, though single readings can be large or run the other way. For the sample, actives were picked, then their nearest neighbours and some compounds at random.

Target: Cytochrome P450 2D6 (Homo sapiens) (UniProt P10635)
Assay: Cytochrome panel assay with activity outcomes
Conditions: recombinant CYP, pro-luciferin dealkylation, luminescence, p450-cyp2d6; series mostly up to 57.1 µM; activity, negative = inhibition: at the top concentration
Description: The P450 gene superfamily is involved in the metabolism and clearance of xenobiotics. This assay used various human CYP P450 isozymes to measure the dealkylation of various pro-luciferin substrates to luciferin. The luciferin is then measured by luminescence after the addition of a luciferase detection reagent. Pro-luciferin substrate concentration in the assay was equal to its KM for its CYP P450 isozyme. Inhibitors and some substrates limit the production of luciferin, and decrease measured luminescence.
NCGC Assay Protocol Summary:
1, Reagent, 2 uL, Isozyme and Pro-Luciferin
2, Library compounds, 23 nl, 40 uM to 0.24 nM dilution series
3, Controls, 23 nl, Isozyme specific inhibitor
4, Reagent, 2 uL, NADPH regeneration solution
5, Incubation time, 60 min, Isozyme specific temperature
6, Reagent, 4ul, Detection reagent
7, Incubation time, 20 min, Isozyme specific temperature
8, Detection, 1 sec, ViewLux luminescent read
The luciferase-based P450-GloTM Screening Systems were obtained from Promega (Madison, WI) for CYP 1A2 (V9770), CYP 2C9 (V9790), CYP2 C19 (V9880), CYP 2D6 (V9890), and CYP 3A4 Luciferin-PPXE (V9910) and were adapted for 1,536-well microplates and an automated protocol. The control compounds furafylline for 1A2 (F124), sulfaphenazole for CYP 2C9 (S0758), ketoconazole for CYP 2C19 (K1003), quinidine for 2D6 (Q3625), and ketoconazole for 3A4 (K1003) were purchased from Sigma Aldrich (St. Louis, MO). Recombinant P450 enzymes were obtained from baculovirus constructs expressed in insect cells (BD/Gentest).
Medium-binding white solid Kalypsys plates used. Mixtures kept on ice. 1A2: 10 nM 1A2, 100 uM Luc-ME, 100 mM KPO4; 2C9: 10 nM 2C9, 100 uM Luc-H, 25 mM KPO4; 2C19: 5 nM 2C19, 10 uM Luc-H EGE, 50 mM KPO4; 2D6: 5 nM 2D6, 30 uM Luc-ME EGE, 100 mM KPO4; 3A4: 10 nM, 25 uM Luc-PPXE. All amounts are reflected in their final concentration, working concentration is 2x.
NADPH regeneration solution: 1.3 mM NADP+, 3.3 mM glucose-6-phosphate, 3.3 mM MgCl2, 0.4 U/mL glucose-6-phosphate dehydrogenase for all isozymes, 200 mM KPO4 for 3A4. Mixture prepared at RT but kept on ice during automated run.
RT incubation in auxilliary plate hotel for 1A2, 2D6, and 3A4; 37C for 2C9 and 2C19.
Keywords: P450, CYP1A2, CYP2C19, CYP2C9, CYP2D6, CYP3A4, Luciferase, MLSMR, MLSCN, NIH Roadmap, qHTS, NCGC
% is scaled to controls: 0 for no effect and ±100 for the full control effect.

Chain of Cytochrome P450 2D6 (Homo sapiens) (P10635 whole entry, looked up): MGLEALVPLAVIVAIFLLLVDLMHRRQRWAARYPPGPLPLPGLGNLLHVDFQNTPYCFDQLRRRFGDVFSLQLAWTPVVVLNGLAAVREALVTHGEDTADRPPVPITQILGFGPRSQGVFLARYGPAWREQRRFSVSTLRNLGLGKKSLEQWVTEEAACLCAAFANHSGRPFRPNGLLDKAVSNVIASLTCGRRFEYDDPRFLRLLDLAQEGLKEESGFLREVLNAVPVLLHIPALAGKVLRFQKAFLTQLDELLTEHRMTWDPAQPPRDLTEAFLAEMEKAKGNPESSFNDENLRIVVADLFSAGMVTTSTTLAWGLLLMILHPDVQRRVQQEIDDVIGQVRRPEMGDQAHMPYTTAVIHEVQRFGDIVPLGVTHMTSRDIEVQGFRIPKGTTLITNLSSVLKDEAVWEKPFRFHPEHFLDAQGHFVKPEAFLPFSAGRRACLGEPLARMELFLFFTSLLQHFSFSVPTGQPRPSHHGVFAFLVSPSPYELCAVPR

| SMILES | activity, negative = inhibition | AC50 |
| --- | --- | --- |
| Fc1ccccc1CCNCc1cccc(Cl)c1Cl |  | 0.0794 µM (active) |
| COc1ccc2c(c1OC)CN1CCc3cc4c(cc3[C@H]1C2)OCO4 |  | 0.0631 µM (active) |
| N=C1c2ccccc2CN1NC(=O)c1ccc(F)cc1 |  | 1.26 µM (active) |
| Fc1ccc(C(OCCN2CCN(C/C=C\c3ccccc3)CC2)c2ccc(F)cc2)cc1 |  | 7.94 µM (active) |
| CCOC(=O)Cn1cc(C(=O)c2ccccc2F)c2ccccc21 | -14.1% (inactive) |  |
| NC(N)=NS(=O)(=O)c1ccc(N)cc1 | 4.32% [at 25.6 µM] (inactive) |  |
| O=[As](O)(O)c1ccc(N=Nc2ccc(O)cc2)cc1 | 2.25% [at 11.4 µM] (inactive) |  |
| Cc1ccc(N2C(=O)/C(=C/N3CCN(C(=O)c4ccco4)CC3)C(=O)NC2=S)cc1C |  | 0.0282 µM (active) |
| C[C@]1(C(=O)O)[C@@H]2CC[C@@H](O2)[C@@]1(C)C(=O)O | -0.463% (inactive) |  |
| COC(=O)C[C@](O)(CCCC(C)(C)O)C(=O)O[C@@H]1C(OC)=C[C@]23CCCN2CCc2cc4c(cc2[C@H]13)OCO4 | -0.399% (inactive) |  |
| CC(=O)c1ccc2c(c1)N(CCCN(C)C)c1ccccc1S2 |  | 2.51 µM (active) |
| CN(C)CC/C=C1\c2ccccc2Sc2ccc(Cl)cc21 |  | 2.51 µM (active) |
| Cc1c([C@@H](C)[C@H]2NC[C@H](C)C[C@@H]2O)ccc2c1C[C@@H]1[C@H]2CC=C2C[C@@H](O)CC[C@@]21C | 9.78% [at 11.4 µM] (inactive) |  |
| C[C@@H]1O[C@H](O[C@H]2C[C@@H](O)[C@@]3(CO)[C@H]4[C@@H](O)C[C@]5(C)[C@@H](C6=CC(=O)OC6)CC[C@]5(O)[C@H]4CC[C@]3(O)C2)[C@@H](O)[C@H](O)[C@@H]1O | 2.17% [at 25.6 µM] (inactive) |  |
| CC(=O)O[C@H]1CC[C@@]2(C)[C@@H](CC[C@H]3[C@H]2CC(=O)[C@]2(C)[C@@H]3C[C@@H](N3CC3)[C@H]2C(C)=O)C1 | -8.74% [at 11.4 µM] (inactive) |  |
| COCCCn1c(N)c(C(=O)Nc2sc3c(c2C(=O)OC)CCCC3)c2nc3ccccc3nc21 |  | inactive |
| CCOC(=O)c1c(NC(=O)C(c2ccccc2)c2ccccc2)sc2c1C1CCN2CC1 | 6.8% (inactive) |  |
| NC[C@H](O)c1ccc(O)cc1 |  | inactive |
| CC(C(=O)c1c[nH]c2ccccc12)N1CCSCC1 (centres undefined) |  | 6.31 µM (active) |
| COc1cc(/C=N/NC(=O)CN2CC(c3ccccc3)CC2=O)ccc1OC(=O)N(C)C (centres undefined) | -1.46% (inactive) |  |
| CN1CCC(c2c[nH]c3ccc(O)cc23)CC1 | -0.301% (inactive) |  |
| N=C1c2ccccc2CN1NC(=O)c1ccc(Cl)cc1 |  | 0.794 µM (active) |

| SMILES | activity, negative = inhibition | AC50 |
| --- | --- | --- |
| O=C(O)[C@H]1CCN1 | -3.77% (inactive) |  |
| CCCc1cc2c(n1Cc1cccc(Cl)c1)C(C)C1CN(C(=O)c3ccccc3)C(C)(C(=O)OC)C21 (centres undefined) |  | 12.6 µM (active) |
| CN(C)c1ccc(NC(=O)CN2C(=O)CN=C(c3ccccc3)c3ccccc32)cc1 | -11.3% (inactive) |  |
| O=C(O)[C@@H]1C[C@H]1[C@@H](NP(=O)(c1ccccc1)c1ccccc1)c1ccccc1 | -3.03% (inactive) |  |
| O=C(O)Cc1cccnc1C(=O)O | 9% (inactive) |  |
| O=C(Nc1ccccc1)N1CC2(CCN(C(=O)Oc3ccccc3)CC2)C1 | -0.812% (inactive) |  |
| C=C(C)[C@H]1CN[C@H](C(=O)O)[C@@H]1CC(=O)O | -3.28% (inactive) |  |
| NCC#Cc1ccccc1 | -4.23% (inactive) |  |
| C[C@@]12CC[C@H](O[C@@H]3O[C@H](CO)[C@@H](O)[C@H](O)[C@@H]3O)C[C@@H]1CC[C@H]1[C@H]2CC[C@@]2(C)[C@@H](C3=CCOC3=O)CC[C@]12O | -0.449% [at 11.4 µM] (inactive) |  |
| O=[As](O)(O)c1ccc2nc3cc([As](=O)(O)O)ccc3nc2c1 | 14.5% [at 11.4 µM] (inactive) |  |
| O=C(c1ccncc1)N1CCC2(CC1)CN(Cc1ccccc1)C2 |  | 6.31 µM (active) |
| CN1CCc2cc3c(cc2[C@@H]1O)OCO3 |  | 7.94 µM (active) |
| CCCCc1nc2ccccc2c(=O)n1-c1ccc(Cl)cc1[N+](=O)[O-] | 8.42% (inactive) |  |
| CCCCn1c(O)c(C=NCCN2CCCCC2)c(=O)[nH]c1=O | -3.07% (inactive) |  |
| C[C@@H](Cc1cccc(C(F)(F)F)c1)NCCCc1ccccc1 |  | 0.0126 µM (active) |
| Cc1cc(C)c(-n2c(O)c(C=NCCN3CCOCC3)c(=O)[nH]c2=O)c(C)c1 | 4.79% (inactive) |  |
| CCCN(C/C=C\I)[C@@H]1CCc2ccc(O)cc2C1 |  | 0.0158 µM (active) |
| O=C(O)CN1CCN(CC(=O)O)CC(=O)[O][Hg][O]C(=O)C1 |  | 3.16 µM (active) |
| N[C@@H](CP(=O)(O)O)C(=O)O | -1.79% [at 11.4 µM] (inactive) |  |
| CP(=O)(O)C1=CCNCC1 | -1.3% (inactive) |  |
| NC[C@H](O)c1cc(O)c(O)cc1F | -1.75% (inactive) |  |
| CN(N=O)C(=O)N[C@H]1[C@@H](O)[C@H](O)[C@H](CO)O[C@@H]1O | -1.92% [at 25.6 µM] (inactive) |  |
